Data on 40 compounds can be found in the supplement of paper PMC9950053.

Molecules are shown by their SMILES. Where a name gives a salt, the structure may show the parent alone.

The subject of the assay is Danio rerio larvae (5 dpf). The assay is described as follows: habituation (activity change first vs second 5 min of 1-s interval sound, period 17) minus DMSO control (percentage points); higher = larger habituation measure than DMSO larvae. Particulars: 10 µM; exposure time: 3 h pre-incubation + 3 h imaging. On the procedure: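 Wild-type 5 dpf zebrafish larvae (n=48 per drug, 96-well plates, 28.5 °C) were exposed to Tocris FDA-approved library compounds at 10 µM (0.1% DMSO) for 3 h before and 3 h during imaging. Images were taken every 6 s during visual (moving coloured lines) and acoustic stimuli, and larvae were tracked with the DeepLabCut-based Z-LaP Tracker. Each behavioural measure is the treated-group mean minus the DMSO vehicle control mean (n=844), in percentage points. This mapping covers compounds with 4-character plate codes.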
Turning to `CN1CC[C@@H](NC(=O)Nc2ccc(C#N)cc2)C[C@@H]1c1nc2ccccc2[nH]1`, the habituation is -0.504. In the case of `CCCCCCCCc1ccc(CCC(N)(CO)CO)cc1`, the habituation was -0.454. Consider `C=CC(=O)N1CCC[C@@H](n2nc(-c3ccc(Oc4ccccc4)cc3)c3c(N)ncnc32)C1` [Ibrutinib], for which the habituation was -7.32. Turning to `O=c1[nH]c(=O)n([C@H]2C[C@H](O)[C@@H](CO)O2)cc1C(F)(F)F` [Trifluorothymidine], the habituation amounted to 6.83.

For `CCOc1nc2cccc(C(=O)O)c2n1Cc1ccc(-c2ccccc2-c2noc(=O)[nH]2)cc1` [Azilsartan], the habituation turned out to be 8.15.

As to `C[C@H]1C[C@@H]2[C@H]([C@@H](O)C[C@@]3(C)[C@H]2CC[C@]3(O)C(=O)CO)[C@@]2(C)C=CC(=O)C=C12` [Methylprednisolone], the habituation stood at 0.909. For `CC(C)c1nc(CN(C)C(=O)N[C@H](C(=O)N[C@@H](Cc2ccccc2)C[C@H](O)[C@H](Cc2ccccc2)NC(=O)OCc2cncs2)C(C)C)cs1` [Ritonavir] the value was -0.524. As for `CCOC(=O)[C@H](CCc1ccccc1)N[C@H]1CCc2ccccc2N(CC(=O)O)C1=O` [Benazepril hydrochloride], the habituation is 1.78. As for `NS(=O)(=O)c1cc(C(=O)O)c(NCc2ccco2)cc1Cl` [Furosemide], the habituation is 2.23. With `COc1cc2nc(N3CCN(C(=O)c4ccco4)CC3)nc(N)c2cc1OC` [Prazosin hydrochloride] the figure was 0.443.

With `Cc1cn([C@H]2C=C[C@@H](CO)O2)c(=O)[nH]c1=O` [Stavudine], the habituation was -0.444. In the case of `CCCCNc1cc(C(=O)O)cc(S(N)(=O)=O)c1Oc1ccccc1` [Bumetanide], the habituation was -0.555.

Take `CCc1c2c(nc3ccc(OC(=O)N4CCC(N5CCCCC5)CC4)cc13)-c1cc3c(c(=O)n1C2)COC(=O)[C@]3(O)CC`: the habituation stood at 9.09.

As to `Nc1ccn([C@@H]2O[C@H](CO)[C@@H](O)C2(F)F)c(=O)n1` [Gemcitabine hydrochloride], the habituation was -1.55. Consider `Cc1ccc(O)c([C@H](CCN(C(C)C)C(C)C)c2ccccc2)c1` [Tolterodine L-tartrate], for which the habituation was -5.86. With `C[C@]12CC[C@@H]3c4ccc(O)cc4C[C@@H](CCCCCCCCC[S+]([O-])CCCC(F)(F)C(F)(F)F)[C@H]3[C@@H]1CC[C@@H]2O` (stereo not given in full) the figure was -2.02; with `CC(C)C(=O)OCC(=O)[C@@]12O[C@H](C3CCCCC3)O[C@@H]1C[C@H]1[C@@H]3CCC4=CC(=O)C=C[C@]4(C)[C@H]3[C@@H](O)C[C@@]12C` [Ciclesonide], 0.71; with `CN1CCC[C@@H]1CCO[C@](C)(c1ccccc1)c1ccc(Cl)cc1` [Clemastine fumarate], -6.62. `CCOC(=O)[C@H](CCc1ccccc1)N[C@@H](C)C(=O)N1[C@H](C(=O)O)C[C@@H]2CCC[C@@H]21` [Ramipril]: the habituation amounted to 0.42.

As for `OC(CNCC(O)C1CCc2cc(F)ccc2O1)C1CCc2cc(F)ccc2O1` (stereo not given) [Nebivolol hydrochloride], the habituation is -10.1. For the compound `O=C(Nc1c(Cl)cncc1Cl)c1ccc(OC(F)F)c(OCC2CC2)c1` [Roflumilast], the habituation is -2.44. For the compound `COCCCOc1cc(C[C@@H](C[C@H](N)[C@@H](O)C[C@H](C(=O)NCC(C)(C)C(N)=O)C(C)C)C(C)C)ccc1OC` [Aliskiren hemifumarate], the habituation came out at 8.44. On to `CCN(CC)CCNC(=O)c1c(C)[nH]c(/C=C2\C(=O)Nc3ccc(F)cc32)c1C` [Sunitinib malate], for which the habituation is 5.06. Turning to `CCc1ccc(CCOc2ccc(CC3SC(=O)NC3=O)cc2)nc1` (stereo not given) [Pioglitazone hydrochloride], the habituation is 0.765.

In the case of `Cc1ccc(NC(=O)c2ccc(CN3CCN(C)CC3)cc2)cc1Nc1nccc(-c2cccnc2)n1` [Imatinib mesylate], the habituation was 1.88. Consider `Cc1nc(Nc2ncc(C(=O)Nc3c(C)cccc3Cl)s2)cc(N2CCN(CCO)CC2)n1` [Dasatinib], for which the habituation is -0.804. With `Nc1nc2[nH]cc(CCc3ccc(C(=O)N[C@@H](CCC(=O)O)C(=O)O)cc3)c2c(=O)[nH]1` [Pemetrexed] the figure was -1.84; with `CC(=O)S[C@@H]1CC2=CC(=O)CC[C@]2(C)[C@H]2CC[C@@]3(C)[C@@H](CC[C@@]34CCC(=O)O4)[C@H]12` [Spironolactone], 2.5; with `Cc1ccccc1C(=O)Nc1ccc(C(=O)N2CCCC(O)c3cc(Cl)ccc32)c(C)c1` (stereo not given) [Tolvaptan], 2.26. Take `CN(C)CCC[C@@]1(c2ccc(F)cc2)OCc2cc(C#N)ccc21` [Escitalopram oxalate]: the habituation was -6.32. Consider `CC#C[C@]1(O)CC[C@H]2[C@@H]3CCC4=CC(=O)CCC4=C3[C@@H](c3ccc(N(C)C)cc3)C[C@@]21C` [Mifepristone], for which the habituation is -3.13. Consider `Cc1nc(-c2ccc(OCC(C)C)c(C#N)c2)sc1C(=O)O` [Febuxostat], for which the habituation is -3.37.

`CCCCCOC(=O)Nc1nc(=O)n([C@@H]2O[C@H](C)[C@@H](O)[C@H]2O)cc1F` [Capecitabine]: the habituation was -3.27. On to `N[C@@H]1[C@H]2CN(c3nc4c(cc3F)c(=O)c(C(=O)O)cn4-c3ccc(F)cc3F)C[C@@H]12` [Trovafloxacin mesylate], for which the habituation is -4.07. For `CC(C)(C#N)c1cc(Cn2cncn2)cc(C(C)(C)C#N)c1` [Anastrozole] the value was 6.46; for `COc1ccc(Cl)cc1C(=O)NCCc1ccc(S(=O)(=O)NC(=O)NC2CCCCC2)cc1` [Glibenclamide], 0.59; for `COc1cc2ncnc(Nc3ccc(F)c(Cl)c3)c2cc1OCCCN1CCOCC1` [Iressa], 1.15. Turning to `Nc1cc(N2CCCCC2)nc(N)[n+]1[O-]` [Minoxidil], the habituation was 7.65. Take `COC(c1ccccc1)(c1ccccc1)[C@H](Oc1nc(C)cc(C)n1)C(=O)O` [Ambrisentan]: the habituation was determined as 4.59. `CN/C(=N\CCSCc1nc[nH]c1C)NC#N` [Cimetidine]: the habituation stood at 5.23.
